# Efflux pump inh: inhibitors of Candida antifungal efflux pumps expressed in yeast | S. cerevisiae Candida pump triplex, Nile Red efflux | inhibition, % at 10 µM | 330,000 tested, 0.44% active | AID 485275;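 active means plate passing quality check with inhibition over a set limit, or well fluorescence over plate mean plus 4 SD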;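 further: Nile Red retained in pooled yeast measured as flow cytometry median fluorescence; 0% = buffer negative control and 100% = Enniatin B positive control; higher means more Nile Red kept so more efflux inhibition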
# GRK2 aptamer HTS: inhibitors of human GRK2 displacing RNA aptamer; bead flow cytometry, FAM-aptamer displacement from GRK2; inhibition of aptamer binding, % at 10 µM; 330,000 tested, 0.59% active; AID 488847;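 active means inhibition of aptamer binding above 40%, roughly 3 SD of noise, on plates passing a quality check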;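 further: median bead fluorescence of bound FAM aptamer so fluorescent compounds give negative values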
# ATG4B inh: ATG4B (human) cysteine protease inhibition; inhibition, % at 8.33 µM; Q9Y4P1; 340,000 tested, 0.51% active; ATG4B cleavage of LC3-PLA2, NBD-HPC fluorescence, 1 h; AID 504462; in the data active means inhibition above about 40%
# Target sequence (Q9Y4P1 whole entry, looked up): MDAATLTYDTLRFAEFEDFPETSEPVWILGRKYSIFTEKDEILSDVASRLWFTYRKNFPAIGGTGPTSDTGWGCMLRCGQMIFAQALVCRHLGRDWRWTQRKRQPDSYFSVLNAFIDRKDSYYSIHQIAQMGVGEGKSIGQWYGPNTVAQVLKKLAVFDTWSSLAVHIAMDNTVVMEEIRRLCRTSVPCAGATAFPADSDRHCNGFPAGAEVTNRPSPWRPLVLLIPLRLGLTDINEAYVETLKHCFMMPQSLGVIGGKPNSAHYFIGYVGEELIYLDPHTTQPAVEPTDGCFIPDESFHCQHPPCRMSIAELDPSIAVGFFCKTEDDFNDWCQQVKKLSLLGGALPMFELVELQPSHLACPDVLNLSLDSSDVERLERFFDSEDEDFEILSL
# CR mimetic SO: lowers age-related superoxide in aged yeast cells. S. cerevisiae aged cells, superoxide DHE fluorescence; stronger effect = lower value. superoxide response (% of plate mean), % at 10 µM. 330,000 tested, 0.18% active. AID 2690;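 active means superoxide response under a set limit, about three screen SD below normal, cut at about 65% in these data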;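 further: yeast aged for seven days with compound at 30 °C before DHE staining; 100% = average MFI of all compound-treated wells on the plate with controls excluded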
# GRK2 inh confirm: human GRK2 inhibition confirmation, cherry pick 1; shares compounds with GRK2 aptamer HTS; bead-bound GRK2, FAM-aptamer displacement, flow cytometry; aptamer displacement, % at 10 µM; 2,000 tested, 4% active;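 active means aptamer displacement above 40%, near three times the noise of non-fluorescent compounds, on plates passing quality checks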;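 further: negative values mostly reflect intrinsic compound fluorescence rather than true enhancement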
# Aptamer quench 1: fluorescent aptamer quenching in GRK2 counter-screen dose response | shares compounds with GRK2 aptamer HTS | Fluorescent RNA aptamer beads, flow cytometry; stronger effect = higher value | fluorescence change (kMESF span), kMESF (no concentration beside the values) | 110 tested, under 10 active;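 active means compounds whose bead fluorescence drops by more than 37 kMESF across the dose range, marking them as dye quenchers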
# Aptamer quench SP: quenches fluorescent RNA aptamer, GRK2 hit artifact; AID 504580; 2,000 tested, under 10 active; Carboxyfluorescein RNA aptamer on beads, flow cytometry quenching; stronger effect = lower value; fluorescence response (% of DMSO), % at 10 µM; shares compounds with GRK2 aptamer HTS;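 active means compounds that quench the bead-bound fluorescent RNA probe, cutting fluorescence to under half of the solvent control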;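 further: counterscreen run without GRK2 so only probe quenching by compound is measured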
# GRK2 CP2: confirmation of human GRK2 inhibitors binding RNA aptamer site. 360 tested, under 10 active. inhibition of aptamer binding, % at 10 µM. shares compounds with GRK2 aptamer HTS. AID 504782. bead-bound GRK2, FAM-aptamer displacement, flow cytometry;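 active means inhibition of aptamer binding above 40%, about triple the noise seen with nonglowing compounds, on plates passing quality control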;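 further: negative values mostly come from compounds that fluoresce themselves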
# Aptamer quench3: counter-screen for GRK2 aptamer inhibitors: fluorescent aptamer quenchers | shares compounds with GRK2 aptamer HTS | Streptavidin beads, FAM-RNA aptamer fluorescence quenching, flow cytometry | change in fluorescence (kMESF span), kMESF (concentration not given with the values) | AID 504819 | 25 tested, under 10 active;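 active means compounds quenching the bead-bound labeled aptamer, with fluorescence dropping by more than 37 kMESF over the dose range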
# FAM quench SP: aptamer fluorescence quenching in GRK2 counter-screen | AID 588494 | shares compounds with GRK2 aptamer HTS | 360 tested, under 10 active | carboxyfluorescein RNA aptamer beads, flow cytometry quenching; stronger effect = lower value | fluorescence response vs DMSO, % at 10 µM;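 active means response vs DMSO under 50%, meaning signal dropped by over half, treated as fluorescence quencher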;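 further: labelled aptamer on streptavidin beads without GRK2 as a quench counter-screen; 100% = bead fluorescence of DMSO wells and lower means quenching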
# FAM quench PS1: counter-screen for GRK2 aptamer binding inhibitors: aptamer fluorescence quenching; shares compounds with GRK2 aptamer HTS; Bead-bound FAM RNA aptamer fluorescence quenching, flow cytometry; stronger effect = lower value; fluorescence ratio to DMSO, % at 11.1 µM; 35 tested, under 10 active; AID 588496;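 active means compounds that dim the fluorescent label, raw bead signal shifting by over 33 units between lowest and highest dose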
# An asterisk follows results filed as active; nt = no result given. The list is not random: actives were taken first. Their share in the collection is about 1.6%.
SMILES,Efflux pump inh,GRK2 aptamer HTS,ATG4B inh,CR mimetic SO,GRK2 inh confirm,Aptamer quench SP,others
Cc1cccc(N2CCN(C(=O)CCS(=O)(=O)c3ccc(Br)cc3)CC2C)c1 (configuration not stated),0,78*,-5,105,57*,102,Aptamer quench 1=10;FAM quench PS1=100
COc1ccc(Cl)cc1C(=O)NNC(=O)c1cc2ccccc2o1,0,4,10,101,nt,nt,
Cc1ccc(N2C(=O)[C@@H]3C(C(=O)CN4C(=O)c5ccccc5C4=O)=NN[C@@H]3C2=O)c(C)c1,0,41*,-4,118,3,100,
CNC1=C([N+](=O)[O-])CC([N+](=O)[O-])=C(N2CCNCC2)N1C,0,0,-2,81,nt,nt,
Cc1cccc(-n2ccc(=O)c(C(=O)Nc3ccc(S(=O)(=O)N4CCOCC4)cc3)n2)c1,0,3,-5,90,nt,nt,
O=C(O)CCNc1cc(N2CCN(C(=O)c3ccco3)CC2)c2noc3c2c1C(=O)c1ccccc1-3,0,83*,22,108,-1,94,
Cc1ccc(SCC(=O)N2N=CCC2c2ccccc2)cc1 (configuration not stated),0,0,0,102,nt,nt,
Cc1cc(Cl)ccc1N(CC(=O)NCc1ccc2c(c1)OCO2)S(C)(=O)=O,0,100*,-8,108,3,99,
CC(=O)N1CCc2cc(S(=O)(=O)CCC(=O)NCc3cccs3)ccc21,0,2,0,97,nt,nt,GRK2 CP2=10;FAM quench SP=99
CN(C1CCCCC1)S(=O)(=O)c1cccc(C#N)c1,0,0,-1,99,nt,nt,
O=S(=O)(Nc1nccs1)c1ccc(NS(=O)(=O)c2c(F)cc(F)c(Cl)c2F)cc1,0,3,-3,98,nt,nt,
Cc1cc2c(cc1S(=O)(=O)N1CCc3ccccc31)NC(=O)CO2,0,73*,-12,104,3,97,
COc1ccc(Cl)cc1N(CC(=O)N1CCCC1)S(C)(=O)=O,0,1,3,91,nt,nt,
CCCCNC(=S)NNC(=O)c1c(C)nc2ccccn12,0,2,17,86,nt,nt,
Cc1ccc(OCC(=O)c2c(N)n(C)c(=O)n(C)c2=O)c([N+](=O)[O-])n1,0,77*,-1,100,60*,96,Aptamer quench 1=19
N#Cc1cc2c(nc1SCC(=O)Nc1sc3c(c1C#N)CCC3)CCC2,0,0,-6,99,nt,nt,
Cc1cc(C)cc(Nc2c(F)c(F)c(F)c(F)c2C(=O)O)c1,0,89*,16,84,-2,89,
O=C(O)c1ccc(OC(F)(F)C(F)C(F)(F)F)cc1 (configuration not stated),0,76*,-1,97,3,98,
O=C(Nc1oc2ccccc2c(=O)c1-c1ccc(Br)cc1)c1ccco1,0,0,4,96,nt,nt,
O=C(CCC(=O)OCc1ccc([N+](=O)[O-])cc1Cl)Nc1ccccc1,0,0,6,98,nt,nt,
C=CCN(CC=C)C(=O)c1ccc2nc(Cc3ccc(OC)c(OC)c3)oc2c1,0,41*,-7,112,2,100,
CCOC(=O)C1CCCN(c2nc(C)nc3c2oc2ccccc23)C1 (configuration not stated),0,4,5,102,nt,nt,
COc1ccc2[nH]c(=O)c(CN(Cc3cccnc3)C(=S)NCC3CCCO3)cc2c1 (configuration not stated),0,0,-2,89,nt,nt,
CCn1c(SCC(=O)c2c(N)n(C3CC3)c(=O)[nH]c2=O)nnc1-c1ccoc1C,0,3,-6,107,nt,nt,
Cc1cccc(NC(=O)c2nc[nH]c2C(=O)N[C@@H](Cc2ccccc2)C(=O)OCc2ccccc2)c1,0,51*,-10,113,-2,103,GRK2 CP2=-17;FAM quench SP=92
SMILES,Efflux pump inh,GRK2 aptamer HTS,ATG4B inh,CR mimetic SO,GRK2 inh confirm,Aptamer quench SP,others
CCSc1nc2c(c(=O)[nH]c(=O)n2C)n1C/C=C(/C)Cl,0,2,1,97,nt,nt,
O=C(c1cc2cc(Cl)ccc2[nH]1)N1CCN(C(=O)c2ccco2)CC1,0,0,-8,100,nt,nt,
CCN(CCN(C)C)C(=O)C1CCN(S(=O)(=O)c2c(C)noc2/C=C/c2ccccc2F)CC1,0,0,-8,81,nt,nt,
COc1ccc2[nH]cc(C(=O)CN3CCCC(C)C3)c2c1 (configuration not stated),0,0,-4,109,nt,nt,
CC(=O)Oc1ccc2c(=O)c(-c3ccccc3)coc2c1,0,38,0,94,1,93,
COc1ccc(N=Cc2nc(-c3ccccc3)oc2OC(C)=O)cc1,0,73*,21,98,1,97,
CC(O)c1cccc(NC(=O)C2CCCCC2)c1 (configuration not stated),0,53*,-3,104,0,102,
CCOC(=O)C1(Cc2ccc(Cl)cc2)CCN(C(=O)c2ccoc2)CC1,0,7,-2,98,nt,nt,
O=C(NCc1ccccc1)C(c1ccncc1)N(C(=O)c1csnn1)c1ccccc1F (configuration not stated),0,95*,3,89,0,99,
O=c1[nH]c2ccccc2cc1CN(Cc1cccnc1)S(=O)(=O)c1ccc([N+](=O)[O-])cc1,0,0,-13,93,nt,nt,
COC(=O)c1ccc(CNC(=O)C2CCC(=O)N(CCN3CCOCC3)C2)cc1 (configuration not stated),0,0,5,101,nt,nt,
C#CCSc1nc2sc3c(c2c(=O)n1C)CCC3,0,55*,12,108,53*,164,Aptamer quench 1=4;GRK2 CP2=67*;Aptamer quench3=-2.9;FAM quench SP=102;FAM quench PS1=99
Cc1cc2c(c(=O)n1C1CC1)C(c1cccc(Cl)c1)C(C#N)=C(N)O2 (configuration not stated),0,93*,-8,109,3,100,
CCCn1c2ccccc2c2cn[nH]c(=O)c21,0,18,-5,113,0,99,
O=C(Oc1c(CN2CCOCC2)cc(Cl)c2cccnc12)c1ccccc1Br,0,1,-8,100,nt,nt,
CCCCCOc1ccc(/C=N/NC(=O)c2nnn(-c3nonc3N)c2CN2CCCCCC2)cc1,0,55*,6,94,2,105,
COc1ccc(/C(O)=C2/C(=O)C(=O)N(CCN(C)C)C2c2ccc(OC)c(OC)c2)c(C)c1 (configuration not stated),0,71*,-8,90,-3,114,

# Screening data from PubChem.
